# Screens as filed in PubChem.
# DT40 TDP1 CPT – qHTS for Inhibitors of human tyrosyl-DNA phosphodiesterase 1 (TDP1): qHTS in cells in presence of CPT; chicken DT40 Tdp1-/-;hTDP1 cells + 20 nM CPT, ATP luminescence, 48 h; Potency, µM (titrated, usually from 46.2 µM), inactives show top-dose activity change, negative = growth inhibition, actives largely listed as inhibitors; actives 12% (n = 420,000); note: potency is the fitted concentration of half-maximal effect; nearly all actives have a fitted effect of over 55% in size
#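 Chicken DT40 Tdp1-/- cells complemented with human TDP1, 400 cells/well, exposed to compounds plus 20 nM camptothecin for at least 48 h at 37 C; viability read as ATP content by CellTiter-Glo luminescence.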
# TDP1 cell noCPT – qHTS for Inhibitors of human tyrosyl-DNA phosphodiesterase 1 (TDP1): qHTS in cells in absence of CPT | DT40 Tdp1-/- hTDP1 cells, no CPT, ATP luminescence, 48 h | Potency, µM (doses to about 46.2 µM), without a hit: at the highest dose activity change, negative = growth inhibition, most hits filed as inhibitors | actives 15% (n = 420,000); note: potency is the fitted concentration of half-maximal effect; nearly all actives have a fitted effect of over 55% in size
#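 DT40 Tdp1-/-;hTDP1 cells, no CPT (DMSO vehicle only), 400 cells/well; compounds pin-transferred; ≥48 hr, 37 °C; CellTiter-Glo 30 min RT dark, luminescence read.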
# HT1080NT lethal – qHTS for induction of synthetic lethality in tumor cells producing 2HG: qHTS for the HT-1080-NT fibrosarcoma cell line. Potency, µM (top dose mostly 46.1 µM), for inactives: top-dose activity, negative = less viability, hits mostly cytotoxic. AID 686970, 2013. actives 1.6% (n = 360,000). HT-1080-NT fibrosarcoma viability, CellTiter-Glo ATP luminescence, 48 h;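 note: NT is the 2HG producing partner of a matched IDH1 knockdown line; potency is the fitted concentration of half-maximal effect; 0% = DMSO-treated cells and -100% = media-only wells without cells; nearly all actives have a fitted effect of over 55% in size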
#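 HT-1080-NT; 750 cells/well; 5% FBS RPMI; 48 h compound, 37 degrees C; CellTiter-Glo luminescence; curve fitting and curve-class assignment.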
# ELG1 repair inh – qHTS screen for small molecules that inhibit ELG1-dependent DNA repair in human embryonic kidney (HEK293T) cells expressing luciferase-tagged ELG1; HEK293T ELG1-luciferase reporter, luminescence, 16 h; DNA damage induced by 5-fluorouridine; Potency, µM (series often up to 46.1 µM), for the others: at the highest dose activity change, negative = inhibition, actives largely listed as inhibitors; actives 2.3% (n = 330,000); AID 504467, 2011; note: potency is the fitted concentration of half-maximal effect; nearly all actives have a fitted effect of over 55% in size
#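 Overnight (16 hr) co-exposure of 2,000 cells/well to 5-fluorouridine and compound at 37 °C preceded detection. Luciferase was quantified via ONE-Glo luminescence; loss of signal denotes inhibition.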
# HT1080 IDH1KD tx – qHTS for induction of synthetic lethality in tumor cells producing 2HG: qHTS for the HT-1080-IDH1KD cell line. HT-1080 IDH1 knockdown viability, ATP luminescence, 48 h. Potency, µM (titrated, usually from 46.1 µM), for inactives: top-dose activity, negative = toxicity, most hits filed as cytotoxic. actives 2% (n = 360,000). AID 686971, 2013;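 note: potency is the fitted concentration of half-maximal effect; 0% = DMSO wells and -100% = cell-free medium wells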
#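 Luminescent ATP read-out (CellTiter-Glo, 10 min at room temperature) after 48 h compound exposure at 37 °C gave viability of IDH1-knockdown HT-1080 cells. Activity was normalised to DMSO and cell-free wells, then fitted as concentration-response curves.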
# IL1B secr inh – qHTS for Inhibitors of Inflammasome Signaling: IL-1-beta AlphaLISA Primary Screen; THP-1 LPS/ATP IL-1B secretion, AlphaLISA, 16 h; hits give low values; activity change, % at 57.5 µM; actives 4.7% (n = 360,000); in the data active = activity change below about -50%; inconclusive = mostly about -30% to -49%
#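 Secreted IL-1B measured by AlphaLISA bead assay after 16 h compound exposure of THP-1 cells; compounds (final up to 57.5 uM) added 1 h before LPS (250 ng/mL) and ATP (1.25 mM) stimulation; lower signal means less secretion.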
# * marks the source's active call; other numbers are inactive results; ? = inconclusive; . = no result shown; [ ] = remark or other dose. In the library only some 19% were active in any assay of this set; here they are far more common. Unless noted, calls come from the whole dose curve; as a rule, active = well fitted curve in the direction sought with a large enough effect; inconclusive = small, poorly fitted or top-dose-only effect, or another doubt; inactive = no such curve, though single readings can be large; an effect the other way counts as inactive or inconclusive. Unless noted, % is set by controls: 0 for no effect and ±100 for the full control effect.
SMILES,DT40 TDP1 CPT,TDP1 cell noCPT,HT1080NT lethal,ELG1 repair inh,HT1080 IDH1KD tx,IL1B secr inh
COc1cc(C2C(C#N)=C(N)Oc3cc(O)ccc32)cc2c1OCO2 (stereo unspecified),?,?,?,?,21µM*,41
Cc1ccc2ncc(C(=O)NCCc3ccc(S(N)(=O)=O)cc3)c(=O)n2c1,-8%,-7%,.,.,.,.
Cc1ccc2oc(=O)c3cc(C(=O)Nc4ccc(F)cc4F)sc3c2c1,?,26µM*,.,.,.,.
CS(=O)(=O)c1ccc(Cl)c(NC(=O)CN2CCN(C(=O)c3cccs3)CC2)c1,-8%,-18%,8%,8%,0%,-28
O=C(CN1CCC(n2nnc3cc(F)ccc32)CC1)N1CCc2ccccc2C1,?,15µM*,-30%,21µM*,?,-62*
O=C(NC1CCS(=O)(=O)C1)c1c(NC(=O)C2COc3ccccc3O2)sc2c1CCCC2 (stereo unspecified),-18%,?,-11%,-21%,-22%,-13
Clc1ccccc1/C=N/Nc1cc(N2CCOCC2)ncn1,22%,2%,-1%,?,17%,-20
CCCCn1c(N)c(N(CC(C)C)C(=O)C2=NN(c3cc(C)ccc3C)C(=O)CC2)c(=O)[nH]c1=O,-10%,?,-9%,20%,-7%,6
Cc1ccc(-c2csc3ncnc(Oc4ccc5c(C)cc(=O)oc5c4)c23)cc1,18µM*,?,3%,18µM*,9%,28
COc1ccc(OC)c(NC(=O)NCCN2CCN(c3ccccc3)CC2)c1,?,14%,-5%,?,-2%,-25
Cc1ccc(NC(=O)c2ccc3ccccc3n2)cc1S(=O)(=O)N(C)C,?,12µM*,4%,?,15%,16
C/C(=N\NC(=O)c1ccc(Cl)cc1)c1cccs1,-17%,?,1%,?,-8%,-63*
CCOC(=O)c1cc(-c2ccc(C)cc2)n(CC(=O)Nc2ccc(OC)cc2OC)c1C,23µM*,?,.,.,.,.
CCC1CCc2sc(C(=O)NNC(=S)NCC3CCCO3)cc2C1 (stereo unspecified),?,?,0%,9%,-4%,22
CC(C)NC(=O)N[C@H]1C=C[C@H](CC(=O)NCc2ccc(Oc3ccccc3)cc2)O[C@@H]1CO,-29%,?,-2%,.,-2%,32
C#CCOCCOCCOCCNc1nc(N2CCN(C(=O)CCCCCCCCCCNC(=O)Cn3cc(C[C@@H](C)O)nn3)CC2)nc(N2CCN(C(=O)CCCCCCCCCCNC(=O)[C@H](CCCCN)n3cc(CCCC(=O)O)nn3)CC2)n1,?,1%,24%,-12%,2%,?
N#CC(C#N)=Cc1c(N2CCN(c3ccccc3)CC2)nc2ccccn2c1=O,-23%,-1%,6%,?,10%,-1
N#Cc1cccc(S(=O)(=O)NCc2nnc3ccccn23)c1,-2%,3%,3%,13%,-1%,0
O=C(CCn1cccn1)Nc1ccc(-c2ccno2)cc1,9%,7%,3%,?,7%,-10
O=C(N/N=C/c1ccc(O)cc1O)/C(=C/c1ccccc1)CCO,?,?,?,?,?,60
CO[C@H]1[C@H](NC(=O)c2ccsc2)c2ccccc2C12CCN(Cc1cnn(C)c1C)CC2,13%[9.04 µM],-13%,.,.,.,.
CCN(c1ccccc1)S(=O)(=O)c1ccc(OC)c(NC(=O)CCc2nc3ccccc3c(=O)[nH]2)c1,18µM*,15µM*,-9%,?,-10%,7
COc1cccc(NC(=S)/C(=C(\[O-])c2cc(C)n(-c3ccccc3F)c2C)[n+]2ccc(N(C)C)cc2)c1,21µM*,12µM*,-13%,?,-24%,-17
CCC(=O)/C=C1\Sc2ccc(OC)cc2N1CC,?,16µM*,-23%,?,-10%,-6
C[C@@H]1CC[C@@]2(OC1)OC1CC3C4CC=C5CC(O)CCC5(C)C4CCC3(C)C1[C@@H]2C (stereo partly specified),5%[9.04 µM],-8%[9.04 µM],.,.,.,.
SMILES,DT40 TDP1 CPT,TDP1 cell noCPT,HT1080NT lethal,ELG1 repair inh,HT1080 IDH1KD tx,IL1B secr inh
CC[C@]12c3[nH]c4cc(CCC(=O)N(C)C)ccc4c3CCN1C(=O)[C@@H](CC(=O)NCc1cccc(C(F)(F)F)c1)C[C@@H]2C(=O)N1CCN(C(=O)c2ccco2)CC1,21µM*,?,7%,?,3%,-28
CCCOc1ccc(C(C)=O)cc1CSCCC#N,?,?,2%,4%,-1%,-1
Cc1ccccc1NC(=O)CCn1nc(-c2ccc(Cl)cc2)c2ccccc2c1=O,?,-28%,.,.,.,.
COc1ccc(NC(=S)N(CCc2c(C)[nH]c3ccc(C)cc23)Cc2ccco2)cc1,?,?,-6%,?,0%,-28
COc1cccc(N2CCN(C(=O)c3oc4ccccc4c3NC(=O)Cc3ccc(OC)c(OC)c3)CC2)c1,16µM*,?,-6%,16µM*,-1%,-10
CN(C)c1cccc(C(=O)N(Cc2ccccc2)Cc2ccccc2)c1,?,?,-6%,8%,-7%,-24
CN(C)c1ccc(/C=C2\Cc3ccccc3C2=O)cc1,?,3.5µM*,.,.,.,.
COc1cc(NC(=O)c2ccc([N+](=O)[O-])cc2)c(OC)cc1NC(=O)CC(C)C,1%,11%,7%,9%,7%,-7
Cc1ccc(CNC(=O)CSc2ncc(C(=O)Nc3ccccc3)c(=O)n2C)cc1,12µM*,15µM*,2%,?,11%,24
COc1ccc(CCN2C(=O)CCC3=C2CCCC3=O)cc1OC,-18%,-20%,?,.,9%,41
O=C(c1ccccc1NS(=O)(=O)c1ccc([N+](=O)[O-])cc1[N+](=O)[O-])N1O[C@@H]2C=C[C@H]1C2,9.2µM*,9.2µM*,-2%,?,-2%,-72*
CCCOc1ccc(F)cc1-c1cc(C(=O)NC2CCCCC2)[nH]n1,-7%,?,-20%,.,-1%,-5
COc1cc(CCC(=O)Nc2ccc(C)c(S(=O)(=O)N3CCCCCC3)c2)cc(OC)c1OC,10µM*,7.3µM*,-4%,?,?,3
